# Bioassay records (PubChem)
# Anthrax LF prot: inhibitors of Bacillus anthracis lethal factor protease. multiplex microsphere protease cleavage assay, LF. 360,000 tested, 0.12% active. P15917. inhibition, % at 10 µM; further: plate controls were buffer without enzyme for full effect and enzyme alone for no effect
# Autofluor counter: flagged as autofluorescent in microsphere protease counterscreen. 360,000 tested, 3.1% active. AID 624483. fluorescence intensity (concentration not given with the values). compound autofluorescence counterscreen, microsphere flow cytometry; hits give high values; in the data active means fluorescence intensity above about 16000; inconclusive means no clear call, values can overlap the other calls
# FBA Mtb inh: Mtb fructose-bisphosphate aldolase inhibition; 360,000 tested, 2.3% active; purified M. tuberculosis FBA, fluorescence read-out; inhibition, % at 1 µM; P9WQA3; in the data active means inhibition above about 27%;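 further: 0% = vehicle and 100% = reference inhibitor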
# Target sequence (P9WQA3 whole entry, looked up): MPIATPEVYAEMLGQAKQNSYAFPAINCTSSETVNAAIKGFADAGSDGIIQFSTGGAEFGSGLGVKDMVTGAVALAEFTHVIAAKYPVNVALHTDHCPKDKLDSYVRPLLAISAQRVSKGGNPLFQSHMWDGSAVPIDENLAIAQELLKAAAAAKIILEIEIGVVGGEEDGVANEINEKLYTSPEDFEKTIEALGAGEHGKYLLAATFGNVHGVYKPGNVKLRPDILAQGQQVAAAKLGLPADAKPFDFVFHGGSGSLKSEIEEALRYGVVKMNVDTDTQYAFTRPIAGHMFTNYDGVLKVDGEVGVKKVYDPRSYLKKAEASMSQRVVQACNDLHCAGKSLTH
# BoNT A protease: blocks Botulinum neurotoxin A light chain protease. 360,000 tested, 0.17% active. multiplex microsphere protease substrate cleavage, flow cytometry. inhibition, % at 10 µM; further: plate controls were buffer without enzyme for full effect and enzyme alone for no effect
# GDH-TPI counter: inhibits GDH-TPI coupling enzymes, artifact for Mtb FBA screen. GDH-TPI coupled enzyme counterscreen, NADH absorbance. inhibition, % at 4.8 µM. 360,000 tested, 1.2% active; in the data active means inhibition above about 30%;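 further: 0% = DMSO wells and 100% = wells lacking the enzyme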
# BoNT F protease: BoNT F light chain protease inhibition | AID 588497 | inhibition, % at 10 µM | 360,000 tested, 0.22% active | Multiplex microsphere protease cleavage assay, flow cytometry; in the data active means inhibition above about 35%, passing the limit was not always enough; inconclusive means no clear call, values can overlap the other calls; further: plate controls were buffer without enzyme for full effect and enzyme alone for no effect
# Starred values were filed as active, the others as inactive; u = inconclusive; x = not tested or not shown; + = active, no number. The list is not random: actives were taken first. Their share in the collection is about 6.6%. Unless noted, no stated cut-off is given here; in the data, active means inhibition above about 30%; inconclusive means no clear call, values can overlap the other calls; inactive means below that.
SMILES,Anthrax LF prot,Autofluor counter,FBA Mtb inh,BoNT A protease,GDH-TPI counter,BoNT F protease
O=C(NN1C(=O)c2ccccc2NC1c1ccco1)c1ccccc1 (stereo unspecified),-3,4478,7,1,10,-1
Cc1cccc(C2=NN(c3ccc(Br)cc3)[C@@H](C(=O)N3CCOC3=O)[C@@H]2c2ccccc2)c1,3,3897,28*,0,17,-6
CC(=O)Nc1sc2c(c1-c1nc3ccccc3s1)CCN(C(C)C)C2,-3,5109,8,4,33*,5
O=C(c1cc2cc(Cl)ccc2oc1=O)N1CCN(c2ccccn2)CC1,0,4351,5,-7,7,-21
NS(=O)(=O)c1ccc(N/C=C\C(=O)c2cccc3ccccc23)cc1,3,2414,1,8,27,-6
Cc1ccc2nc(C3CCCCC3)c(Cc3cccc(Cl)c3)n2c1,2,6290,145*,0,x,-9
C/C(=N/NC(=O)c1ccncc1)c1cc2ccc(O)cc2oc1=O,-4,3743,+,-1,10,-11
Cc1ccc2sc(-c3ccc(NC(=O)/C=C\C(=O)O)cc3)nc2c1,-1,2365,+,0,22,3
CC(=C/c1ccco1)/C=N/NC(=O)CSc1nnc(SCc2ccc(C)cc2)s1,-4,2512,0,0,13,-3
c1ccc(Sc2ncnc3c2oc2ccccc23)nc1,0,9353,2,-1,14,1
CCOc1ccc2c(c1)c(N=O)c(O)n2C,-1,1851,-2,0,7,-3
COc1ccc(/C=C2\SC(=O)N(CCC(=O)N3CCCCC3CCO)C2=O)cc1 (stereo unspecified),-1,5031,0,0,40*,-1
O=C(CSc1nnc(-c2ccccc2)n1-c1ccccc1)c1ccc[nH]1,-1,2210,1,0,13,-8
CC(=NCc1cccnc1)c1c(O)n(-c2ccc(C)cc2)c(=O)[nH]c1=O,0,8276,3,2,-7,11
Cn1c(-c2ccc3c(c2)OCO3)cnc1NC(=O)CCC(=O)NCCc1ccccc1,-2,22472*,0,1,0,0
COc1ccc(CSC2=C(C#N)C(=O)NC3(CCCCC3)S2)cc1,-7,3874,-3,0,34*,-3
CC1CCCN(C(=O)c2cc(F)c(F)cc2Cl)C1 (stereo unspecified),-4,22587*,-3,2,6,-5
COCCCNC(=O)c1ccc2c(c1)ncn2-c1ccc(C)cc1C,-7,3137,150*,0,1,5
Cc1oc2ccc(OC(=O)N(C)C)cc2c1C(=O)OC(C)C,-5,7337,3,0,3,-4
COc1ccc(-c2nc(=S)c3ccc4ccccc4c3[nH]2)cc1,-1,4249,2,5,11,-1
Cc1ccc(-c2ccc(/C=C/C(=O)c3ccccc3)o2)cc1,19,2633,-4,44*,0,7
Cc1cccc(OCc2nnc(NC(=O)Cc3cccs3)s2)c1,-2,16333*,-2,0,13,-2
CCOc1cc(CN2CCc3c([nH]c4ccccc34)C2)ccc1OC,-4,4588,-1,2,3,17
COC(=O)CSc1nc(SC)nc2c1sc1nc(-c3ccco3)c3c(c12)CC(C)(C)OC3,1,3638,2,0,2,-1
COc1ccc(C2=Nn3c(nnc3-c3cccnc3)SC2)cc1,1,9427,0,0,23,-4
SMILES,Anthrax LF prot,Autofluor counter,FBA Mtb inh,BoNT A protease,GDH-TPI counter,BoNT F protease
CCOP(=O)(OCC)c1nc(-c2ccc(C)cc2)oc1N1CCOCC1,-11,9364,169*,0,15,-1
Cc1c(Cl)cccc1NC(=O)CCC(=O)NNC(=O)c1ccccc1Cl,0,17035*,2,u,3,-4
CCCC(C)NC(=O)c1cc(C(=O)OC)cc([N+](=O)[O-])c1 (stereo unspecified),-3,7303,-1,0,-4,-4
CCCCCCn1c(=O)n2n(c1=O)C[C@]1(OC(=O)NC3CCCC3)CN(S(=O)(=O)c3ccc(C)cc3)C[C@]1(O)C2,-10,3121,1,0,8,-6
COc1ccc(C(=O)NC2CCCc3ccccc32)cc1OC1CCN(C(C)=O)CC1 (stereo unspecified),0,5082,1,0,5,0
O=C(C(=O)N1CCN(c2ccc(F)cc2)CC1)c1cn(CC(=O)N2CCOCC2)c2ccccc12,0,6551,0,-2,6,-3
